Source: article PMC7862700, “An all-to-all approach to the identification of sequence-specific readers for epigenetic DNA modifications on cytosine”

Legend:
Experiment in all cases: DAPPL (digital affinity profiling via proximity ligation, sequencing); 10 mM Tris-HCl pH 7.5, 50 mM NaCl, 1 mM DTT, 4% glycerol, room temperature, 30 min; GST-TFs on glutathione beads, 16-mer random dsDNA library, 0.1% formaldehyde crosslink after washing; high values mean tight binding
Conditions in all cases: protein: recombinant; tags: N-terminal GST; dsDNA, one strand shown
FLI1 = target: T1, FLI1 (Homo sapiens, UniProt Q01543 1-452)
T1 sequence: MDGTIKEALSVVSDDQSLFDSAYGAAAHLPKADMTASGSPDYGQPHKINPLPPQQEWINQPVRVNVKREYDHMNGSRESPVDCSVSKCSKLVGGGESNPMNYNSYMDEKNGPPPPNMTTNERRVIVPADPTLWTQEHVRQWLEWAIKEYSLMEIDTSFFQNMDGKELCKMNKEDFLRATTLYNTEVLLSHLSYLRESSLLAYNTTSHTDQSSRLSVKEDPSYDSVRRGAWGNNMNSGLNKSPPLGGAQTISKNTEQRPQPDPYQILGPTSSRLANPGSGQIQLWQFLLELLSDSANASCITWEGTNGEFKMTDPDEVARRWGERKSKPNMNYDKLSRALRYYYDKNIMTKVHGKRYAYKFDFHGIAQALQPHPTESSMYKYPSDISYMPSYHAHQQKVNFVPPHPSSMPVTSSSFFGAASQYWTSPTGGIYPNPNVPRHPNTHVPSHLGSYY
Method in brief: (§1)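 Pools were built from human transcription factors expressed in yeast as GST fusions, captured on glutathione beads and DNA-barcoded, along with a tag-only sample. Incubation with 200 nmole of a 16-mer random double-stranded DNA library lasted 30 min at room temperature in Tris/NaCl/DTT/glycerol buffer, and was followed by washing, 0.1% formaldehyde crosslinking, proximity ligation, PCR amplification and Illumina NextSeq500 sequencing. Binding signal is the quotient of each hexamer's read frequency for a factor and its frequency for the tag-only sample.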

ELK3 = target: T2, ELK3 (Homo sapiens, UniProt P41970 1-407)
T2 sequence: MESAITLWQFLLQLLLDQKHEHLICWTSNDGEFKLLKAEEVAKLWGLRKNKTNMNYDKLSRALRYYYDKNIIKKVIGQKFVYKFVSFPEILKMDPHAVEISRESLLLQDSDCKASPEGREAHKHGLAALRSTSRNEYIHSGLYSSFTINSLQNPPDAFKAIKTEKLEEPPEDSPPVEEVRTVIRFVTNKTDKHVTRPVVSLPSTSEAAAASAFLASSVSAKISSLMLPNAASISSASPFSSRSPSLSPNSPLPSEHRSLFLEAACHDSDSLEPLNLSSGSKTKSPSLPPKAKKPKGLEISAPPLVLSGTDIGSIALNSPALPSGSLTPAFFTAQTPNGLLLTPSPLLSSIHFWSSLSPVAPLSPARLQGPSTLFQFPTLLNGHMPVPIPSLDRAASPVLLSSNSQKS
Method in brief: as §1

ETV2 = target: T3, ETV2 (Homo sapiens, UniProt O00321 1-342)
T3 sequence: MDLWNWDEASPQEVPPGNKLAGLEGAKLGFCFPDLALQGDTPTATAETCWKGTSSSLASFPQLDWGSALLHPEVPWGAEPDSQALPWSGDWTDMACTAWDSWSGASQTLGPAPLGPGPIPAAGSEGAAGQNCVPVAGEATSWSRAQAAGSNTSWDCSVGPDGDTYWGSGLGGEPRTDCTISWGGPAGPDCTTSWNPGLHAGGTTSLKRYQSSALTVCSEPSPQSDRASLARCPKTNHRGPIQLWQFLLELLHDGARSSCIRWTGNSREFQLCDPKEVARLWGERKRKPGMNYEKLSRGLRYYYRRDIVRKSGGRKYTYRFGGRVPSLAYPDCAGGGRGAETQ
Method in brief: as §1

ELF5 = target: T4, ELF5 (Homo sapiens, UniProt Q9UKW6-2 1-255)
T4 sequence: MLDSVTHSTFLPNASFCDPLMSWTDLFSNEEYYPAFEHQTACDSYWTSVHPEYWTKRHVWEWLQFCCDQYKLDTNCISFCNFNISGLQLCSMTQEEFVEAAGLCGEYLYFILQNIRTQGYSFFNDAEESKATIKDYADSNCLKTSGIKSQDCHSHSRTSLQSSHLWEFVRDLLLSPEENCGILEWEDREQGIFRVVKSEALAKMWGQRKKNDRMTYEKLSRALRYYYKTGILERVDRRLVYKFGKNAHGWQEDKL
Method in brief: as §1

CRX = CRX (Homo sapiens, UniProt O43186 1-299)
Method in brief: as §1

CRX, sequence (O43186 whole entry): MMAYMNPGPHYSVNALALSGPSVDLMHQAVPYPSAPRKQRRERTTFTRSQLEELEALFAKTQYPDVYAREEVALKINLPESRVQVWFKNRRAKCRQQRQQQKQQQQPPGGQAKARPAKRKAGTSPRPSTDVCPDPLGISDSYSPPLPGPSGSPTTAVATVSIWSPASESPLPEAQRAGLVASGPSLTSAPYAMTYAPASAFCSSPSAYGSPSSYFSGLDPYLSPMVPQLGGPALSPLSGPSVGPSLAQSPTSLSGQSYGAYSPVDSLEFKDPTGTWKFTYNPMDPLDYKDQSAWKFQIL

Row | Sequence | binding signal (FLI1) | binding signal (ELK3) | binding signal (ETV2) | binding signal (ELF5) | binding signal (CRX)
1 | AGGACC | 1.13 fold enrichment (6-mer frequency, TF over GST control) | 1.15 fold enrichment (6-mer frequency, TF over GST control) | 1.18 fold enrichment (6-mer frequency, TF over GST control) | 1.1 fold enrichment (6-mer frequency, TF over GST control) | 
2 | GGTGGT | 1.05 fold enrichment (6-mer frequency, TF over GST control) | 1.03 fold enrichment (6-mer frequency, TF over GST control) |  |  | 
3 | TCAGTT | 1.02 fold enrichment (6-mer frequency, TF over GST control) | 1.09 fold enrichment (6-mer frequency, TF over GST control) | 1.05 fold enrichment (6-mer frequency, TF over GST control) |  | 
4 | TCAAGC | 1.03 fold enrichment (6-mer frequency, TF over GST control) | 1.09 fold enrichment (6-mer frequency, TF over GST control) | 1.09 fold enrichment (6-mer frequency, TF over GST control) |  | 1.06 fold enrichment (6-mer frequency, TF over GST control)
5 | CCCGTC | 1.12 fold enrichment (6-mer frequency, TF over GST control) |  | 1.32 fold enrichment (6-mer frequency, TF over GST control) | 1.12 fold enrichment (6-mer frequency, TF over GST control) | 
6 | ACCGGC | 1.07 fold enrichment (6-mer frequency, TF over GST control) | 1.11 fold enrichment (6-mer frequency, TF over GST control) |  | 1.11 fold enrichment (6-mer frequency, TF over GST control) | 
7 | ACGGTA | 1.02 fold enrichment (6-mer frequency, TF over GST control) |  | 1.03 fold enrichment (6-mer frequency, TF over GST control) | 1.05 fold enrichment (6-mer frequency, TF over GST control) | 
8 | TGCAAG | 1.09 fold enrichment (6-mer frequency, TF over GST control) |  |  | 1.05 fold enrichment (6-mer frequency, TF over GST control) | 
9 | CGCCGG | 1.01 fold enrichment (6-mer frequency, TF over GST control) | 1.08 fold enrichment (6-mer frequency, TF over GST control) | 1.06 fold enrichment (6-mer frequency, TF over GST control) | 1.02 fold enrichment (6-mer frequency, TF over GST control) | 
10 | TGCGCC | 1.17 fold enrichment (6-mer frequency, TF over GST control) | 1.07 fold enrichment (6-mer frequency, TF over GST control) | 1.18 fold enrichment (6-mer frequency, TF over GST control) | 1.11 fold enrichment (6-mer frequency, TF over GST control) | 
11 | GCACAC | 1.02 fold enrichment (6-mer frequency, TF over GST control) |  | 1.01 fold enrichment (6-mer frequency, TF over GST control) |  | 
12 | CGTCCA | 1.13 fold enrichment (6-mer frequency, TF over GST control) | 1.13 fold enrichment (6-mer frequency, TF over GST control) |  |  | 
13 | CCCAAG | 1.09 fold enrichment (6-mer frequency, TF over GST control) | 1 fold enrichment (6-mer frequency, TF over GST control) |  |  | 
14 | CGCGTA | 1.07 fold enrichment (6-mer frequency, TF over GST control) |  | 1.03 fold enrichment (6-mer frequency, TF over GST control) |  | 
15 | TCGTCC | 1.1 fold enrichment (6-mer frequency, TF over GST control) | 1.18 fold enrichment (6-mer frequency, TF over GST control) |  | 1.02 fold enrichment (6-mer frequency, TF over GST control) | 
16 | TGGCTG | 1.11 fold enrichment (6-mer frequency, TF over GST control) |  | 1.26 fold enrichment (6-mer frequency, TF over GST control) | 1.01 fold enrichment (6-mer frequency, TF over GST control) | 
17 | CAATGG | 1.14 fold enrichment (6-mer frequency, TF over GST control) |  |  |  | 

Row | Sequence | binding signal (FLI1) | binding signal (ELK3) | binding signal (ETV2) | binding signal (ELF5) | binding signal (CRX)
18 | TGGGCA | 1.05 fold enrichment (6-mer frequency, TF over GST control) | 1.19 fold enrichment (6-mer frequency, TF over GST control) |  |  | 
19 | CACCGG | 1.11 fold enrichment (6-mer frequency, TF over GST control) | 1.16 fold enrichment (6-mer frequency, TF over GST control) |  | 1.03 fold enrichment (6-mer frequency, TF over GST control) | 
20 | CAGCAT | 1.04 fold enrichment (6-mer frequency, TF over GST control) | 1.19 fold enrichment (6-mer frequency, TF over GST control) |  |  | 
21 | CGTTGT | 1.15 fold enrichment (6-mer frequency, TF over GST control) |  | 1.13 fold enrichment (6-mer frequency, TF over GST control) | 1.07 fold enrichment (6-mer frequency, TF over GST control) | 
22 | CCGCAG | 1.12 fold enrichment (6-mer frequency, TF over GST control) | 1.14 fold enrichment (6-mer frequency, TF over GST control) | 1.22 fold enrichment (6-mer frequency, TF over GST control) | 1.04 fold enrichment (6-mer frequency, TF over GST control) | 
23 | GGCTAC | 1.17 fold enrichment (6-mer frequency, TF over GST control) | 1.19 fold enrichment (6-mer frequency, TF over GST control) |  | 1.16 fold enrichment (6-mer frequency, TF over GST control) | 
24 | ACGCCG | 1.15 fold enrichment (6-mer frequency, TF over GST control) | 1.11 fold enrichment (6-mer frequency, TF over GST control) | 1.07 fold enrichment (6-mer frequency, TF over GST control) |  | 
25 | CAGCCT | 1.14 fold enrichment (6-mer frequency, TF over GST control) |  |  |  | 1.06 fold enrichment (6-mer frequency, TF over GST control)
26 | ATAGCC | 1.03 fold enrichment (6-mer frequency, TF over GST control) | 1.01 fold enrichment (6-mer frequency, TF over GST control) | 1 fold enrichment (6-mer frequency, TF over GST control) |  | 1.02 fold enrichment (6-mer frequency, TF over GST control)
27 | GTAACC | 1.04 fold enrichment (6-mer frequency, TF over GST control) | 1.04 fold enrichment (6-mer frequency, TF over GST control) | 1.06 fold enrichment (6-mer frequency, TF over GST control) | 1.07 fold enrichment (6-mer frequency, TF over GST control) | 
28 | AACCGC | 1.15 fold enrichment (6-mer frequency, TF over GST control) | 1.07 fold enrichment (6-mer frequency, TF over GST control) | 1.12 fold enrichment (6-mer frequency, TF over GST control) | 1 fold enrichment (6-mer frequency, TF over GST control) | 1.02 fold enrichment (6-mer frequency, TF over GST control)
29 | GGTACA | 1.03 fold enrichment (6-mer frequency, TF over GST control) |  |  | 1 fold enrichment (6-mer frequency, TF over GST control) | 
30 | ACGCGG | 1.04 fold enrichment (6-mer frequency, TF over GST control) | 1.05 fold enrichment (6-mer frequency, TF over GST control) | 1.18 fold enrichment (6-mer frequency, TF over GST control) | 1.07 fold enrichment (6-mer frequency, TF over GST control) | 
31 | GGTCAC | 1.08 fold enrichment (6-mer frequency, TF over GST control) |  | 1.15 fold enrichment (6-mer frequency, TF over GST control) |  | 
32 | CGCGTT | 1.1 fold enrichment (6-mer frequency, TF over GST control) | 1.06 fold enrichment (6-mer frequency, TF over GST control) | 1.16 fold enrichment (6-mer frequency, TF over GST control) | 1.02 fold enrichment (6-mer frequency, TF over GST control) | 
33 | TCACCG | 1.06 fold enrichment (6-mer frequency, TF over GST control) | 1.13 fold enrichment (6-mer frequency, TF over GST control) |  | 1.01 fold enrichment (6-mer frequency, TF over GST control) | 
34 | CCAAGC | 1.01 fold enrichment (6-mer frequency, TF over GST control) |  | 1.02 fold enrichment (6-mer frequency, TF over GST control) |  | 
